# From PubChem BioAssay
# Results filed as inconclusive are left out. Calls of active or inactive are those of the source. Cut-off read from the data, not from the text of the source, unless noted: active = response above about 15%; inactive = the rest.
# Experiments:
# [1] = yeast TOR pathway RPL19A-GFP modulators, primary screen, cell-based, S. cerevisiae, multiplex flow cytometry (AID 1862; in the data active = percent of DMSO control GFP below about 86%;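 note: lower values mimic rapamycin by blocking the RPL19A rise seen in DMSO cells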); conditions: S. cerevisiae RPL19A-GFP strain, flow cytometry fluorescence, 3 h; at 10 µM; stronger effect = lower value
# [2] = modulators of MEP2-GFP levels in yeast, primary screen, S. cerevisiae, multiplex flow cytometry (AID 1867;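 active = GFP response, as percent of the DMSO control, above the screen-wide mean plus 3 SD, about 139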;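 note: median GFP channel fluorescence of barcode-gated MEP2-GFP cells measured by flow cytometry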); conditions: S. cerevisiae MEP2-GFP strain, 3 h, at 10 µM, stronger effect = higher value, 100% means same as DMSO wells
# [3] = modulators of CIT2-GFP expression in yeast, primary screen, S. cerevisiae, GFP fusion, multiplex flow cytometry (AID 1870;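 active = percent response above a set limit, the screen-wide mean plus 3 SD, cut at about 130% in these data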;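 note: barcoded CIT2-GFP strain pooled with four other GFP strains with rapamycin as positive control; median GFP fluorescence per well over plate mean of DMSO wells so 100% = DMSO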); conditions: 3 h, at 10 µM, stronger effect = higher value
# [4] = modulators of LAP4-GFP expression in yeast, primary screen, S. cerevisiae, multiplex flow cytometry (AID 1873;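 active = GFP signal, as percent of the solvent control, above the screen mean plus 3 SD, about 149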); conditions: 3 h, at 10 µM, stronger effect = higher value
# [5] = modulators of AGP1-GFP expression in yeast TOR pathway, primary screen, cell-based, multiplex flow cytometry, S. cerevisiae (AID 1887;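 active = GFP signal above the screen-wide mean plus 3 SD, that is over about 124.5% of the solvent control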;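 note: AGP1-GFP fusion strain of S. cerevisiae within a five-strain barcoded multiplex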); conditions: 3 h, at 10 µM, stronger effect = higher value
# [6] = inhibitors of CD8+ T cell-vesicle binding, pilot screen, LFA-1/ICAM-1 modulator project, MLPCN validation set, flow cytometry (AID 2523;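 active = response below a set limit, under 55% cells CD8-positive and vesicle-bound, and CD8 cells' 90th-percentile brightness under 279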;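 for vesicle binding response: mean PE anti-B7-1 fluorescence of CD8+ cells relative to row control; 100% = QL9-loaded vesicles with DMSO vehicle in the same plate row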); conditions: 2C mouse CD8+ T cells, at 7 µM, stronger effect = lower value; double positive events: measured here: CD8+/vesicle+ event percentage
# [7] = target: Integrin beta-1 (Homo sapiens) + Integrin alpha-4 (Homo sapiens) (UniProt P13612+P05556); assay: inhibition of HUTS-21 binding to VLA-4, pilot screen, VLA-4 allosteric modulator project, U937 cells, HUTS-21 mAb, flow cytometry, validation set (AID 2674;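 active = inhibition above 50%, about 3 SD of the validation set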;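 note: antibody binding induced by the VLA-4 ligand LDV present at three times its Kd; 0% = LDV ligand with antibody and no compound and 100% = antibody without LDV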); conditions: HUTS-21 LIBS mAb binding, at 6.7 µM, stronger effect = higher value, binding induced by LDV ligand
# [8] = superoxide lowering in aged yeast cells, pilot screen, validation compound set (AID 2706;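 active = superoxide response below 65% of plate, a cut near 3 SD across the whole screen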;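 note: yeast exposed to compound for one week at 30 degrees C before staining; 100% = mean of all compound wells on the same plate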); conditions: S. cerevisiae aging, superoxide DHE fluorescence; at 10 µM, stronger effect = lower value
# [9] = target: Beta-adrenergic receptor kinase 1 (Homo sapiens) (UniProt P25098); assay: GRK2 binders displacing RNA aptamer, biochemical, validation, human GRK2, bead flow cytometry (AID 488806;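 active = aptamer binding inhibition above 30%, about 3 SD of noise from non-fluorescent compounds; inactive = inhibition at or below 30%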); conditions: bead-bound GRK2, FAM-aptamer displacement, at 10 µM, stronger effect = higher value
# [10] = target: AP-2 complex subunit beta (Homo sapiens) (UniProt P63010); assay: inhibitors of arrestin peptide binding to AP2, pilot screen, biochemical, validation set, GST-AP2 beads, flow cytometry (AID 504541;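 active = inhibition above 54%, about 3 SD of non-fluorescent compounds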;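 note: AP2 carries R879A mutation and is captured from E. coli lysate; bead-bound FITC arrestin peptide fluorescence measuring arrestin peptide binding to AP2; 0% = DMSO wells and 100% = excess unlabeled arrestin peptide control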); conditions: FITC arrestin peptide, at 10 µM, stronger effect = higher value, AP2 beta2 appendage fragment, R879A mutant
# [11] = yeast V-ATPase proton transport modulators, S. cerevisiae, pHLuorin, HTS validation (AID 504600);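 note: plate controls were DMSO for no effect and reference compound for full effect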; conditions: S. cerevisiae pHLuorin cytosolic pH, at 10 µM, stronger effect = higher value
# [12] = tested on: anti-desmoglein-3 scFv antibody binding to human DSG3; assay: inhibitors of anti-DSG3 scFv binding to DSG3, pilot screen, biochemical, validation compound set, bead-based, flow cytometry (AID 588368;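 active = binding below the plate cutoff, the plate median minus 3 SD, with a reading above zero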;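 note: signal is the median channel fluorescence of bead-bound GFP antibody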); conditions: Protein G beads, DSG3-Fc, scFv-GFP binding, at 10 µM, stronger effect = lower value
# [13] = inhibitors of fungal efflux pumps CDR1, CDR2, MDR1, pilot screen, validation compound set, multiplex, phenotypic (AID 588506;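 active = efflux inhibition above 0.42, the validation set average plus 4 SD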;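 note: Nile Red retained in cells so higher fluorescence means more efflux inhibition; 0 = negative control wells and 1 = enniatin B 25 µM full block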); conditions: S. cerevisiae pump-expressing triplex, Nile Red efflux flow cytometry; at 10 µM; stronger effect = higher value; the pumps come from Candida albicans
# [14] = target: ATP-binding cassette sub-family B member 6 (Homo sapiens) (UniProt Q9NP58); assay: ABCB6 transporter inhibitors, pilot screen, K562-ABCB6 cells, flow cytometry, validation set (AID 588550;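 active = inhibition above the screen-wide mean plus 3 SD, about 51%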;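 note: 0% = DMSO wells and 100% = benzethonium chloride 70 µM positive control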); conditions: K562-ABCB6 porphyrin accumulation, 1 h, at 10 µM, stronger effect = higher value
# [15] = promoters of myeloid differentiation in arrested cells, primary screen, cell-based, GFP/MAC1 double positive, flow cytometry, validation set (AID 588685;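 active = differentiation response of at least 50%, scaled between solvent and reference control, from cells with both markers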;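 note: compound exposure lasts four days before antibody staining and flow analysis; 0% = DMSO wells and 100% = 5 µM fulvestrant positive control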); conditions: ER-HoxA9 marrow cells, stronger effect = higher value, normalized: vehicle 0, fulvestrant 100
# Beta-adrenergic receptor kinase 1 (Homo sapiens), sequence (P25098 whole entry, looked up): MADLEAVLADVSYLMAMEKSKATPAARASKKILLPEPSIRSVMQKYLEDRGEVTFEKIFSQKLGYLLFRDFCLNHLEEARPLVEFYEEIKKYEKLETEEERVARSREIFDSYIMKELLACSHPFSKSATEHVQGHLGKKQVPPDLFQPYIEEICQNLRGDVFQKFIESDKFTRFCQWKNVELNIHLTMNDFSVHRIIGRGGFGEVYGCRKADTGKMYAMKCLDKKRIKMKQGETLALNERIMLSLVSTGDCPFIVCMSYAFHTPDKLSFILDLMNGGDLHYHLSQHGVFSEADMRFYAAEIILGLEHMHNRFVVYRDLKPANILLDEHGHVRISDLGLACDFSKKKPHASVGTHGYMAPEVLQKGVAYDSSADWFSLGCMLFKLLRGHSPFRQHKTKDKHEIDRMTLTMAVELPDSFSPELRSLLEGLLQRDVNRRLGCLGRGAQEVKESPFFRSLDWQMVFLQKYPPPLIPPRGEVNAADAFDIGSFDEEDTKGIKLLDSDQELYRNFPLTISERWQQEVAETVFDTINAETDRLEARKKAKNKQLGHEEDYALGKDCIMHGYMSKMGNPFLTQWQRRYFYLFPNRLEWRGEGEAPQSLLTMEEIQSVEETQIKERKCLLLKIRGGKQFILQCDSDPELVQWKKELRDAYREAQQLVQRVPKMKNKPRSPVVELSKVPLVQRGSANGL
# Integrin beta-1 (Homo sapiens) + Integrin alpha-4 (Homo sapiens), sequence (P05556 whole entry, looked up): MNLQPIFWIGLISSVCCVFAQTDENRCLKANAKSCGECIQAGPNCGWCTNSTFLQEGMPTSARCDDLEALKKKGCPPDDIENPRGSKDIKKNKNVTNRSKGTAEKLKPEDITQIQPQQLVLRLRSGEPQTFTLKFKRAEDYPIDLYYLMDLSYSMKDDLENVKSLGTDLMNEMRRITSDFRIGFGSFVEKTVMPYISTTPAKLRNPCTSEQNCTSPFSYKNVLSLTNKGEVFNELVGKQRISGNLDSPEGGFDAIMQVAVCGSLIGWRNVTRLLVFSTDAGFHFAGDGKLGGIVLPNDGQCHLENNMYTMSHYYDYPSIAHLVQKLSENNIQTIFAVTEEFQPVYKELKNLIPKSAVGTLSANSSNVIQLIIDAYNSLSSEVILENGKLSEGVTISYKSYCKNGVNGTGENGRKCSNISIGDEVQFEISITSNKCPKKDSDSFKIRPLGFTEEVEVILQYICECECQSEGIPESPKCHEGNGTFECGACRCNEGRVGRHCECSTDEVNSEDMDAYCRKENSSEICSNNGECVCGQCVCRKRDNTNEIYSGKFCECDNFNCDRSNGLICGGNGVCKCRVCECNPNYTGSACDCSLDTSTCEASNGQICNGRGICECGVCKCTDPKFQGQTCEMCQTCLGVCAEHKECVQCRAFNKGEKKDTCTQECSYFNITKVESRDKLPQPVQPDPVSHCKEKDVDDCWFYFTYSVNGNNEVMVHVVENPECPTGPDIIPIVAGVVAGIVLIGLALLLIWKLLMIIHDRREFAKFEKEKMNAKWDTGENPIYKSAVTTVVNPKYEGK
# Integrin beta-1 (Homo sapiens) + Integrin alpha-4 (Homo sapiens), sequence (P13612 whole entry, looked up): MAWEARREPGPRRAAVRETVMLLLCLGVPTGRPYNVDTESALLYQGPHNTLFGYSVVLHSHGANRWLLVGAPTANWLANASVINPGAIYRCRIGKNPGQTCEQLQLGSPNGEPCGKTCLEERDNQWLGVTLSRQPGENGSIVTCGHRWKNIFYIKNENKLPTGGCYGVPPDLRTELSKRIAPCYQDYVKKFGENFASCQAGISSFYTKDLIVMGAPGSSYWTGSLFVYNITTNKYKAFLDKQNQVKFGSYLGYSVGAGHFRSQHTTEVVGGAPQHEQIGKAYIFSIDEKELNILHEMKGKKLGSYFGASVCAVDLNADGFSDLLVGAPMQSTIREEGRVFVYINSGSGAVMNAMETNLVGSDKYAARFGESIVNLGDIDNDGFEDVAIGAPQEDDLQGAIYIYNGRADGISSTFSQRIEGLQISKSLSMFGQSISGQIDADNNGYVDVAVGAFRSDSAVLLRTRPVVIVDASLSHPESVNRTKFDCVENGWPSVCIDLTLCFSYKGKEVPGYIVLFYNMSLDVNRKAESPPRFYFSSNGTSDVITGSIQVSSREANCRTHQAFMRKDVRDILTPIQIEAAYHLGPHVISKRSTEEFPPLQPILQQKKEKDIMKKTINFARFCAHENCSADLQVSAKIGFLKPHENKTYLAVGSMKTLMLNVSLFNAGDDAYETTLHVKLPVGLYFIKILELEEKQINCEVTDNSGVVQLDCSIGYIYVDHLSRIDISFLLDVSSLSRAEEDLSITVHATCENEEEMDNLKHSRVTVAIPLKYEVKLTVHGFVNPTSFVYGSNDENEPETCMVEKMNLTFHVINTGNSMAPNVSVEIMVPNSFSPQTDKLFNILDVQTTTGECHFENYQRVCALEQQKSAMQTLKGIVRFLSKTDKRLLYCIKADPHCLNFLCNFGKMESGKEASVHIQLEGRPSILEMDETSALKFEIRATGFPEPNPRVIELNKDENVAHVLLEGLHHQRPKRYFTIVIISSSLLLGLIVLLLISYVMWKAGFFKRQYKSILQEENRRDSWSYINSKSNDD
# ATP-binding cassette sub-family B member 6 (Homo sapiens), sequence (Q9NP58 whole entry, looked up): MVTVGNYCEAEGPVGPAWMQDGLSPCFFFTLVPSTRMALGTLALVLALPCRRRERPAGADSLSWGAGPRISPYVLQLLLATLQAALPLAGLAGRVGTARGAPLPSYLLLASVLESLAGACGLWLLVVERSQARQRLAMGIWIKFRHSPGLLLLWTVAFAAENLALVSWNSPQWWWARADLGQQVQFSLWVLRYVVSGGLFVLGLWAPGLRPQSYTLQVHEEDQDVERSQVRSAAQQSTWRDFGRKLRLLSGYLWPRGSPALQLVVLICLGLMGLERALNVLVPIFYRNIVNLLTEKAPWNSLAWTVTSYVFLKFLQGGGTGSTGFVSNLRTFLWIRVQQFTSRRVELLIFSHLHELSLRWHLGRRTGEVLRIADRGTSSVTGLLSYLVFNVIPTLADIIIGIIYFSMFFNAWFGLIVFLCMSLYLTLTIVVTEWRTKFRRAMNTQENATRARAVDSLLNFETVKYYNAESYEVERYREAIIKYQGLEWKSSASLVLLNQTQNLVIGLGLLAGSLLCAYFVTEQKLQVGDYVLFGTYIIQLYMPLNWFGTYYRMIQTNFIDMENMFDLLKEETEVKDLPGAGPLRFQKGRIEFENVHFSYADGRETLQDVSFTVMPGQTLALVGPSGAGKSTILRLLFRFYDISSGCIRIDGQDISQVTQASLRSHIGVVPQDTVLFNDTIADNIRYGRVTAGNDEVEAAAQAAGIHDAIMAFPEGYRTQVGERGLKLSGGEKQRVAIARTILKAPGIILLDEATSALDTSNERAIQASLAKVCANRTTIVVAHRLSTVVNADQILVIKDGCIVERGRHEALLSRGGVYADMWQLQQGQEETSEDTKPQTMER
# AP-2 complex subunit beta (Homo sapiens), sequence (P63010 whole entry, looked up, the tested form may be a part, one chain of several): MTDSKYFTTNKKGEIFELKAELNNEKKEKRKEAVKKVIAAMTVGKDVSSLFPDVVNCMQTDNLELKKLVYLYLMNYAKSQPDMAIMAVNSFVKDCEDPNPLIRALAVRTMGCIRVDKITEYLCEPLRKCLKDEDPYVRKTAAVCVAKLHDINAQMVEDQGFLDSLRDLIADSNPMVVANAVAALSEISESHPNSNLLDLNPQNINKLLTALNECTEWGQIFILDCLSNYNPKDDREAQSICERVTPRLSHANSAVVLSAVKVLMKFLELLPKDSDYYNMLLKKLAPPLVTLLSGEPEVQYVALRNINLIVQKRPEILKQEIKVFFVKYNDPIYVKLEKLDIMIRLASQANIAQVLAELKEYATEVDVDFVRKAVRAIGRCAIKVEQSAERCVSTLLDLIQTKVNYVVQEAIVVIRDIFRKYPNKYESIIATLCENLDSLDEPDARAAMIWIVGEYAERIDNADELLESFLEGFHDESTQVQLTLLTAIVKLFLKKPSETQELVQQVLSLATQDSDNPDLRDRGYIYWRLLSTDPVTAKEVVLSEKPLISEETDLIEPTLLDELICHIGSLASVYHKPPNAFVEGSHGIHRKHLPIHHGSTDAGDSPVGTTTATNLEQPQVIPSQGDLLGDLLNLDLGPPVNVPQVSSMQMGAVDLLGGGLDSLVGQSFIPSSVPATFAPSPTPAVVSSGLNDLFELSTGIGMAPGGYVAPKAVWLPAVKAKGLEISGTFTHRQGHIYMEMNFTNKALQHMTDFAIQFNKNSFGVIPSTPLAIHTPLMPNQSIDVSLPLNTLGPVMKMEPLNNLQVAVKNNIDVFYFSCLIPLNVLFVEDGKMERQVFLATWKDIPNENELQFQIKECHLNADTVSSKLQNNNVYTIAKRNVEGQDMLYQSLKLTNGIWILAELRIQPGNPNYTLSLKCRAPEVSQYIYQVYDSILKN
Structure (SMILES),percent of DMSO control GFP [1],GFP response vs DMSO [2],percent response of DMSO control [3],GFP response vs DMSO [4],"GFP response, % of DMSO [5]",double positive events [6],vesicle binding response [6],inhibition [7],superoxide response (% of plate) [8],aptamer binding inhibition [9],inhibition [10],response [11],binding (% of control) [12],efflux inhibition (fraction of control) [13],inhibition [14],differentiation response [15]
Cc1ccc(-n2ncc3c(Nc4cccc(C(=O)O)c4)ncnc32)cc1,100% (inactive),102% (inactive),93% (inactive),105% (inactive),93.9% (inactive),66.3%,217% (inactive),-5.84% (inactive),105% (inactive),-2% (inactive),-0.33% (inactive),-4.83% (inactive),101% (inactive),0.1 (inactive),5% (inactive),74.1% (active)
CC(C)C[C@H](NC(=O)[C@@H]1Cc2ccccc2CN1C(=O)OC(C)(C)C)C(=O)NCC1CCC(C(=O)O)CC1 (stereo not given in full),99.3% (inactive),95.9% (inactive),105% (inactive),92.3% (inactive),99.9% (inactive),59.9%,257% (inactive),1.62% (inactive),93.6% (inactive),3% (inactive),-3.49% (inactive),-10.3% (inactive),101% (inactive),-0.12 (inactive),7% (inactive),-27.6% (inactive)
COc1ccc2[nH]cc(C(=O)CCl)c2c1,103% (inactive),98.9% (inactive),102% (inactive),100% (inactive),102% (inactive),64.8%,172% (inactive),-3.04% (inactive),101% (inactive),4% (inactive),24.1% (inactive),-6.9% (inactive),98.2% (inactive),-0.01 (inactive),3% (inactive),0% (inactive)
CC(C)NNC(=O)c1ccncc1,100% (inactive),101% (inactive),107% (inactive),114% (inactive),111% (inactive),55.2%,178% (inactive),-7.7% (inactive),101% (inactive),2% (inactive),-13.9% (inactive),-0.37% (inactive),98.7% (inactive),0.22 (inactive),3% (inactive),-26% (inactive)
Cc1ccc2c(c1)c1c3n2CCCNC3CCC1 (stereo not given),103% (inactive),106% (inactive),107% (inactive),95.4% (inactive),94% (inactive),63.9%,229% (inactive),10% (inactive),85.7% (inactive),-4% (inactive),-3% (inactive),3.62% (inactive),111% (inactive),-0.05 (inactive),9% (inactive),-3.43% (inactive)
CCNC(=S)Nc1ccc(OC(F)(F)F)cc1,105% (inactive),107% (inactive),102% (inactive),103% (inactive),98.7% (inactive),60.6%,166% (inactive),-1.17% (inactive),93.5% (inactive),1% (inactive),43.4% (inactive),-22.5% (inactive),101% (inactive),-0.05 (inactive),-3% (inactive),11.1% (inactive)
COc1ccc(CC(=O)c2c(O)cc(O)cc2O)cc1OC,103% (inactive),110% (inactive),98.8% (inactive),101% (inactive),97.5% (inactive),58.4%,171% (inactive),1.62% (inactive),102% (inactive),1% (inactive),49.5% (inactive),-6.13% (inactive),100% (inactive),0.18 (inactive),3% (inactive),27.2% (inactive)
O=C1CCCN1CCCn1cnc2c([nH]c3ccc(F)cc32)c1=O,105% (inactive),104% (inactive),101% (inactive),89.3% (inactive),101% (inactive),57.6%,124% (inactive),10.9% (inactive),114% (inactive),-1% (inactive),-10.6% (inactive),1.63% (inactive),100% (inactive),-0.28 (inactive),10% (inactive),-27.6% (inactive)
CN1CCC(OC(c2ccccc2)c2ccccc2)CC1,104% (inactive),105% (inactive),104% (inactive),105% (inactive),104% (inactive),66.3%,186% (inactive),7.22% (inactive),95.8% (inactive),3% (inactive),-2.62% (inactive),1.48% (inactive),102% (inactive),0.03 (inactive),9% (inactive),4.64% (inactive)
COc1cccc2c1C(=O)O/C2=C/c1ccc2c(c1)OCO2,95.2% (inactive),103% (inactive),93% (inactive),92.3% (inactive),83.8% (inactive),64.2%,177% (inactive),-3.04% (inactive),106% (inactive),1% (inactive),-5.67% (inactive),-7.76% (inactive),99.8% (inactive),-0.35 (inactive),8% (inactive),-24.4% (inactive)
